RTF Ca sens inh: cardiac RTF calcium desensitization | 340,000 compounds, 0.12% hits | AID 493244 | inhibition, % at 7.15 µM | IANBD-labeled cardiac RTF, Ca2+ fluorescence | P19429+P45379;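 active = inhibition above the mean inhibition of all tested compounds plus 3 SD, cut at about 17% in these data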;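 note: assay run at fixed EC70 calcium of 1.6 mM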
cardiac RTF act: cardiac RTF calcium sensitization; P19429+P45379; activation, % at 7.2 µM; IANBD-labeled TnC RTF fluorescence at EC20 calcium; 0% EC20 calcium, 100% full calcium; 340,000 compounds, 0.24% hits;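 active = activation above the mean over all tested compounds plus 3 SD, cut at about 30% in these data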;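 note: rise in fluorescence read as greater calcium sensitivity of cardiac thin filaments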
E coli Lon inh: E. coli protease La inhibition | P0A9M0 | purified E. coli Lon protease, fluorescence polarization | inhibition, % at 7.94 µM | 360,000 compounds, 0.42% hits; in the data active = inhibition above about 13%, passing the limit was not always enough;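 note: 0% = enzyme with probe and DMSO and 100% = no enzyme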
Target sequence (P0A9M0 whole entry, looked up): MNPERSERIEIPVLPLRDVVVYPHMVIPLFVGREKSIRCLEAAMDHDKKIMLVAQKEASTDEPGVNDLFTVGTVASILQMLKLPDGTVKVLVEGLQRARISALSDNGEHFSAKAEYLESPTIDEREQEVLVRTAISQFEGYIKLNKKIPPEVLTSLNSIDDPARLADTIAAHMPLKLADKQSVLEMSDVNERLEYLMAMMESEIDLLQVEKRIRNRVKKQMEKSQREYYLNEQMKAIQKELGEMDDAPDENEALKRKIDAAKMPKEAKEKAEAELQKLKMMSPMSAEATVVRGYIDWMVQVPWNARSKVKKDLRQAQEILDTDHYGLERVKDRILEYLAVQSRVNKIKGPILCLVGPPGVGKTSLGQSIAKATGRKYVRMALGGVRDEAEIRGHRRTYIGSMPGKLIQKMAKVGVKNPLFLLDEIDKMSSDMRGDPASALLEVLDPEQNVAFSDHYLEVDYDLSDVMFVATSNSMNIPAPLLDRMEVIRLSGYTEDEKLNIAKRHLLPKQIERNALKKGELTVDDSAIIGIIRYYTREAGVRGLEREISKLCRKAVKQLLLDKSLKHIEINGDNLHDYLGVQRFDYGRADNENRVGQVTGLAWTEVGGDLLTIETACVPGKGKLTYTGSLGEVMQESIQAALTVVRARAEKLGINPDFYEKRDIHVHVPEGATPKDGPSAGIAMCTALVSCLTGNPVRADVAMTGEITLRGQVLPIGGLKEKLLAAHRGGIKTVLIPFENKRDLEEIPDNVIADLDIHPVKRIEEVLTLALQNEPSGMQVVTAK
C-LANA FP: inhibitors of KSHV LANA C-terminal domain DNA binding | MBP-C-LANA/FAM-LBS DNA binding, fluorescence polarization | inhibition, % at 9 µM | 340,000 compounds, 0.078% hits | AID 504423;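 active = highest replicate inhibition at or above 60% at 9 µM, even if other replicates fall short; inactive = all replicates below 60% inhibition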;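 note: 0% = neutral control wells and 100% = 4 µM acridine orange control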
Keap1 Nrf2 FP: disrupts human Keap1 binding to Nrf2 peptide; Q14145; Keap1 Kelch-Nrf2 peptide fluorescence polarization, 1536-well; inhibition, % at 9.4 µM; 340,000 compounds, 0.15% hits; in the data active = inhibition above about 12%;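 note: human Keap1 Kelch domain with fluorescein labeled Nrf2 9mer peptide probe; 0% = neutral control wells and 100% = peptide positive control; higher means more block of Keap1 binding to Nrf2 peptide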
E coli Lon conf: confirmation of E. coli Lon protease inhibitors; inhibition, % at 7.94 µM; AID 602230; shares compounds with E coli Lon inh; 1,400 compounds, 31% hits; purified E. coli Lon, fluorescence polarization; in the data active = inhibition above about 16%;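 note: 0% = enzyme with probe and DMSO and 100% = no enzyme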
Starred values were filed as active, the others as inactive; i = inactive; . = no result given; + = active, no number. A selection: hits, their analogues and other compounds. The true share with any hit is near 0.74%.

SMILES	RTF Ca sens inh	cardiac RTF act	E coli Lon inh	C-LANA FP	Keap1 Nrf2 FP	E coli Lon conf
CCC1c2ccc(C)n2CCN1C(=O)Nc1ccccc1C(=O)OC (configuration not stated)	-13.9	7.5	22.7*	11.1	2.4	6.3
O=C(NCCCN1CCCC1=O)c1ccc2c(=O)n(Cc3ccco3)c(=S)[nH]c2c1	0.7	-9.7	17.5*	-0.4	-5.6	7.6
COc1c(O)cccc1[C@H](O)C1CCN(CCc2ccc(F)cc2)CC1	-9.8	4.2	70.7*	16.8	3.9	13.4
COC(=O)N/N=C\c1cc2c(cc1Br)OCO2	4.5	4.9	18.4*	-0.6	-0.1	-6.3
CC(=O)c1cc2c(s1)-c1cc(F)ccc1OC2	-3.5	-6.0	4.2	-0.5	-5.8	.
Cc1ccc(CN2CCNC(=O)C2CC(=O)N(C)CCc2ccccc2)cc1 (configuration not stated)	-0.7	8.9	23.3*	-0.7	-2.2	-7.9
CN(C)CCNc1oc(COc2cccc(Cl)c2)nc1C#N	-17.8	-4.7	20.1*	0.0	-2.4	-16.1
CCOC(=O)[C@]12CCCC=C1N(Cc1ccc3c(c1)OCO3)C(=O)[C@H](CC(=O)N1CCN(C(=O)C3CC3)CC1)C2	.	.	-4.7	.	.	.
COC(=O)c1cc2c(s1)-c1cc(F)ccc1OC2	2.8	-3.9	16.2*	.	-0.8	-9.0
COc1cc(OC)cc(C2=Cc3ccccc3C(CC(=O)c3ccco3)N2c2ccc(-c3ccc(C(N)=O)cc3)cc2)c1 (configuration not stated)	.	.	-6.1	.	.	.
CCOc1ccccc1OCC(=O)NN=C1CCCC(=O)C1	2.3	-6.8	35.9*	0.9	-4.9	3.6
Cc1nn(-c2ccc(F)cc2F)c2c1-c1nc(N3CCCC3)ncc1CC2	-7.9	-1.4	16.2*	-0.2	-5.2	6.3
Cc1ccc(N2C=Nc3ccc(C)c4nc(C)cc2c34)cc1	0.1	-0.7	18.1*	1.1	1.0	-1.1
O=C(N/N=C/c1cc(Br)c(Br)o1)c1cccnc1	8.2	1.8	26.6*	10.6	0.2	5.6
COc1cccc2c1C(=O)c1c(O)c3c(c(O)c1C2=O)CC(O)(C(C)=O)CC3OC1CC(O)C(O)C(C)O1 (configuration not stated)	-300.2	222.8*	+	110.5*	19.6*	+
CC(=O)C1=C(O)C(=O)N(c2ccc(Br)cc2)C1c1ccc(Br)cc1 (configuration not stated)	-11.3	5.0	30.2*	0.1	-0.8	-7.1
CC(c1cccnc1)N(CCN(C)C)C(=O)Nc1ccc(Cl)cc1 (configuration not stated)	-1.7	6.7	14.6*	2.1	-4.8	-2.0
O=C1C(=O)c2ccccc2C(O)=C1CCCCl	-2.3	5.2	77.2*	4.3	1.3	4.7
CCOC(=O)[C@]12CCC=C1N(CCC1=CCCCC1)C(=O)[C@H](CC(=O)N1CCCC1)C2	.	.	3.7	.	.	.
Cc1ccc(S(=O)(=O)N2CCOCC2)cc1C(=O)NC(C)CCc1ccccc1 (configuration not stated)	-10.5	-5.0	-10.8	-1.6	-1.1	.
O=C(CSc1nnc(-c2ccc(F)cc2)n1-c1ccccc1)NCCN1C(=O)CSC1=O	-6.0	4.9	-4.8	2.3	-0.6	.
COc1cccc(OCC(O)CN2CCN(c3ccc(F)cc3)CC2)c1 (configuration not stated)	-2.1	-2.3	19.6*	0.3	-4.3	-14.3
O=C(Cc1ccc(Br)cc1)N1CCN(c2ccccc2O)CC1	-25.9	0.0	24.4*	-0.1	-2.7	2.9
Cc1onc(-c2ccccc2)c1C(=O)OCC(=O)Nc1ccccc1Cl	.	.	-0.4	.	.	.
Cc1ccc(-n2cc(CNCCN3CCOC3=O)c(-c3cccc(C)c3)n2)cc1	-1.9	2.8	16.0*	-0.7	-8.6	-7.2
SMILES	RTF Ca sens inh	cardiac RTF act	E coli Lon inh	C-LANA FP	Keap1 Nrf2 FP	E coli Lon conf
CCCc1nc2ccc(Br)cn2c1Cc1cccc(Cl)c1	.	.	-10.9	.	.	.
CN(C)CCCN1C(=O)c2cccc3cccc(c23)C1=O	-13.4	-9.3	6.0	-2.3	-7.7	.
COc1ccccc1C(=O)NCCn1ccc2ccccc21	-5.2	-0.1	15.7*	3.6	-0.3	10.2
Cc1cccc(Cl)c1NC(=O)NCCCN1CCCCC1C (configuration not stated)	.	.	-7.3	.	.	.
CCCCn1c(N)c(N(CCC(C)C)C(=O)C2=COCCO2)c(=O)[nH]c1=O	-5.2	-5.6	36.2*	0.5	1.9	4.5
N[C@@H](C(=O)N[C@@H]1C(=O)N2C(C(=O)O)=C(Cl)CS[C@H]12)c1ccccc1	-15.6	3.8	4.5	7.2	-1.6	.
CCN(CC)c1ccc(N=C2C=CC(=O)C=C2NC(C)=O)cc1	.	.	37.6*	.	.	-10.8
C[C@@H]1CCCCO[C@H](CN(C)S(=O)(=O)c2ccccc2)[C@@H](C)CN([C@H](C)CO)C(=O)c2cc(NC(=O)Cc3ccccc3)ccc2O1	.	.	-7.9	.	.	.
COC(=O)Nc1ccc(S(=O)(=O)Nc2ncccn2)cc1	0.5	2.3	26.9*	-0.3	0.6	-77.8
Cc1cc(-c2ccccc2C(=O)O)on1	-4.7	13.6	2.9	-0.8	-6.9	.
COc1ccc(CCNC(=O)CN2C(=O)CSc3ccc(S(=O)(=O)N4CCOCC4)cc32)cc1OC	-4.9	-4.3	1.2	1.8	-1.2	.
CC(NC(=O)c1ccccc1Cl)c1nnc(SCC(=O)Nc2ccc(C(=O)O)cc2)n1C (configuration not stated)	-2.1	-2.0	29.4*	0.3	5.2	-14.8
COc1cccc(/C=C2\Oc3cc(OCC(=O)N4CCC[C@H]4C(=O)O)ccc3C2=O)c1	-4.5	12.4	-9.4	4.4	-6.9	.
CSc1ncnc2c1ncn2CCCN1CCN(Cc2cccc3ccccc23)CC1	.	.	-2.4	.	.	.
CCCn1c(NC(=O)CSCC(=O)Nc2cc(C)on2)nc2ccccc21	-12.9	6.3	21.6*	1.4	-1.8	-4.1
CCOC(=O)[C@]12CCC=C1N(Cc1ccc3c(c1)OCO3)C(=O)[C@H](CC(=O)N1CCC(c3ccccc3)CC1)C2	.	.	-3.8	.	.	.
CCOC(=O)C1CCCN(C(=O)c2ccc(F)c(C)c2)CC1 (configuration not stated)	.	.	3.1	.	.	.
C=CCn1c(=O)/c(=C/c2ccc(O)cc2)s/c1=C(/C#N)c1nnc2n1CCCCC2	-24.0	9.8	-284.3	-20.2	-4.3	.
O=S1(=O)N[C@@H](Cc2ccccc2)COc2cccc(N3CCN(Cc4ccccc4F)CC3)c21	.	.	-1.7	.	.	.
O=C1CN(C(=O)c2ccccc2F)C(c2ccccc2)c2cc(F)ccc2N1 (configuration not stated)	-3.4	-0.3	18.5*	-1.2	2.6	-9.9
COC1CCN(Cc2c(C(=O)N3CCN(C4CCCCC4)CC3)nc3ccccn23)CC1	-9.6	3.9	8.1	0.3	-2.3	.
O=C(CSc1ccc2c(c1)OCCO2)N1CCN(c2ccccc2O)CC1	-1.7	-6.6	20.2*	-0.8	-5.5	-3.5
CCNC(=O)C1(C)CCCN(C(=O)c2sc(-c3ccccc3)nc2C)C1 (configuration not stated)	.	.	-3.1	.	.	.
CN(C)S(=O)(=O)c1ccc(Cl)c(C(=O)NNC(=O)Cc2nc3ccccc3n2C)c1	-8.7	-0.2	+	0.1	-2.4	3.3
O=c1[nH][nH]c2c1[C@H](CCc1cccc(Cl)c1)O[C@H](CCc1ccccc1)C2	.	.	0.5	.	.	.
